Laboratory results published in article PMC5540273 (PLoS ONE, 2017).

Legend:
Conditions in all cases: concentration: 1 μM, replicates: in singlicate; n = 1
[1] = system: T1, MRCKB
T1 construct: gene CDC42BPB

[2] = system: MST1R
[3] = system: T2, MST1
T2 construct: gene STK4

[4] = system: T3, MST2
T3 construct: gene STK3

[5] = system: T4, MST3
T4 construct: gene STK24

[6] = system: MST4
[7] = system: MTOR
[8] = system: MUSK
[9] = system: MYLK2
[10] = system: MYLK4
[11] = system: MYLK
[12] = system: MYO3A
[13] = system: MYO3B
[14] = system: T5, NDR1
T5 construct: gene STK38

[15] = system: NDR2
[16] = system: NEK10
[17] = system: NEK11
[18] = system: NEK1
[19] = system: NEK2
[20] = system: NEK3
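Note: KINOMEscan kinase panel screen.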

SMILES	%Inh [1] [%]	%Inh [2] [%]	%Inh [3] [%]	%Inh [4] [%]	%Inh [5] [%]	%Inh [6] [%]	%Inh [7] [%]	%Inh [8] [%]	%Inh [9] [%]	%Inh [10] [%]	%Inh [11] [%]	%Inh [12] [%]	%Inh [13] [%]	%Inh [14] [%]	%Inh [15] [%]	%Inh [16] [%]	%Inh [17] [%]	%Inh [18] [%]	%Inh [19] [%]	%Inh [20] [%]
CCn1c(-c2ccoc2)nc2cnccc21 [SB-733887]	0	0	0	0	0	0	29	2	18	0	11	6	0	0	0	19	12	2	0	16
Cn1c(=O)c(F)c(Nc2ccc(I)cc2F)c2c(=O)n(OC[C@H](O)CO)cnc21	0	0	19	0	0	0	0	8	1	0	22	0	28	7	3	0	0	0	14	35
Cc1cccc(-c2cc(-c3c[nH]nc3-c3ccccn3)ccn2)c1 [GW679395]	0	60	0	0	4	0	10	0	0	2	32	7	0	15	0	24	0	0	0	3
CCCC(=O)Nc1n[nH]c2ncc(-c3cccc4ccccc34)cc12 [SB-642057]	17	18	5	0	6	0	17	11	9	0	28	0	0	13	3	100	0	0	0	28
C[C@@H]1CC[C@H](C(=O)NC2CCCCC2)CN1c1cc(-c2ccc3c(N)n[nH]c3c2)nc(N)n1 [GSK2291363]	15	50	12	0	14	0	18	21	11	23	52	36	0	14	7	29	0	10	0	12
COc1cc2ncn(-c3cc(OCc4ccncc4Br)c(C(N)=O)s3)c2cc1OC [GW854278]	0	74	0	23	34	24	9	4	0	70	72	0	9	0	17	0	0	0	33	29
O=C(Nc1n[nH]c2nc(-c3ccccc3)c(Br)cc12)C1CC1 [SB-708998]	0	100	18	7	0	0	16	0	95.7	0	7	0	13	18	0	4	0	0	15	0
Cc1nc(N(C)[C@H]2CN(C(=O)CC#N)CC[C@H]2C)c2cc[nH]c2n1	0	3	0	37	8	0	25	0	0	0	10	0	9	0	13	0	0	0	0	3
COc1cc2ncn(-c3cc(OCc4ccc(S(C)(=O)=O)cc4)c(C(N)=O)s3)c2cc1OC [GW869979]	0	0	0	44	7	14	6	0	0	8	46	0	0	25	4	29	14	0	0	14
Cc1ccccc1COc1cc(-n2cnc3cc(Cl)ccc32)sc1C(N)=O [GW813349]	0	0	0	12	0	0	18	0	0	24	5	0	0	3	1	0	0	0	5	13
CCc1nc(-c2cccc(C)c2)c(-c2ccncc2)s1	0	0	0	8	8	0	34	5	5	0	12	4	15	40	0	3	0	0	0	28
COC(=O)c1c(-c2ccccc2)c2cc(C)ccc2c(=O)n1Cc1ccccc1	0	31	0	21	0	0	0	12	0	0	0	0	0	0	0	0	0	0	0	24
COc1cc2nccc(Nc3cccc(Oc4ccccc4)c3)c2cc1OC.Cl [GW284543]	0	18	1	47	0	0	15	6	0	0	0	0	36	8	0	0	19	0	0	0
Nc1ncnc2c1ncn2-c1cccc(F)c1 [SKF-97560]	0	0	0	50	0	37	14	0	0	11	38	0	0	15	17	53	38	0	0	25
Cc1ccc(-c2ccc3c(ccc4sc5c(c43)NC[C@@H](C)N=C5N(C)C)n2)cn1	3	13	0	0	1	0	31	0	0	100	0	0	0	0	0	0	0	0	0	20
COc1ccc(CNC(=O)NC2CCN(c3ccnc(Nc4ccc(F)cc4)n3)C2)cc1 (stereo not drawn) [GSK1379706]	12	41	0	9	6	0	28	4	6	17	9	42	0	28	50	25	43	17	16	13
Nc1ncnc2c1ncn2-c1cccc2ccccc12 [SKF-97184]	0	6	7	0	0	0	28	0	0	4	0	0	27	29	4	0	27	11	0	31
COc1cc(OC)cc(-c2cc3cnc(N)nc3nc2NC(=O)NC(C)(C)C)c1	0	0	0	1	0	0	58	0	13	11	7	0	0	0	0	0	0	0	3	33
COC(=O)c1c(-c2ccccc2)c2cc(Br)ccc2c(=O)n1Cc1ccc(S(C)(=O)=O)cc1	0	43	10	32	5	0	28	7	0	2	20	26	0	7	19	0	0	0	10	21
COc1cc2nccc(Nc3ccc(OCc4ccc(NC(C)=O)cc4)cc3)c2cc1OC.Cl [GW440135]	0	12	0	20	0	1	15	3	0	0	13	20	0	0	0	12	0	0	0	0
COc1cc(Nc2ccnc3ccc(C(F)(F)F)cc23)cc(OC)c1OC [GW577382]	6	34	13	5	4	0	21	8	4	10	0	12	10	13	1	10	0	0	0	3

SMILES	%Inh [1] [%]	%Inh [2] [%]	%Inh [3] [%]	%Inh [4] [%]	%Inh [5] [%]	%Inh [6] [%]	%Inh [7] [%]	%Inh [8] [%]	%Inh [9] [%]	%Inh [10] [%]	%Inh [11] [%]	%Inh [12] [%]	%Inh [13] [%]	%Inh [14] [%]	%Inh [15] [%]	%Inh [16] [%]	%Inh [17] [%]	%Inh [18] [%]	%Inh [19] [%]	%Inh [20] [%]
CCC(=O)c1c(-c2ccccc2)c2cc(Cl)ccc2c(=O)n1Cc1cc(C(=O)NC2CC2)n(C)n1	0	37	12	0	0	0	12	2	0	0	0	4	0	0	0	0	0	10	0	13
O=C(NCc1cccs1)c1cc(C(=O)c2c(Cl)cccc2Cl)c[nH]1 [GW823670]	0	0	15	0	0	0	0	2	0	4	0	0	18	26	14	0	0	15	0	20
CCC(=O)c1c(-c2ccccc2)c2cc(Cl)ccc2c(=O)n1Cc1cc(S(C)(=O)=O)n(CC(F)F)n1	0	31	0	0	0	0	7	0	47	1	0	0	0	3	0	5	0	0	0	22
COc1ccc(-c2cc3c(C)nc(N)nc3n([C@H]3CC[C@H](O)CC3)c2=O)cn1	30	0	0	0	2	0	99	0	4	0	98.8	0	0	0	0	0	0	0	0	16
Cc1cc(Nc2nc(-c3cccc(C)n3)nc3ccccc23)ccn1 [GW872411]	0	0	0	0	0	0	73	9	0	26	0	0	0	31	22	6	0	0	0	14
COc1ccc(-c2cc3c(C)nc(N)nc3n([C@H]3CC[C@H](OCCO)CC3)c2=O)cn1	0	0	6	0	23	0	96.3	0	2	7	0	0	25	11	0	22	0	0	0	19
COc1ccc(-n2cnc3c(N)ncnc32)cc1 [SKF-97236]	1	0	24	13	6	0	16	12	52	0	0	4	0	3	0	40	3	0	0	0
Cc1nnc(-c2ccc(C)c(-c3ccc(C(=O)O)cc3)c2)o1 [GW608005]	0	17	0	0	0	0	0	5	2	3	5	0	0	9	0	0	5	0	19	0
CN(C)c1cc(-c2ccc3c(N)n[nH]c3c2)nc(N)n1 [GSK2219329]	0	18	1	0	5	0	1	0	9	0	0	11	0	17	0	0	0	0	0	0
Cc1ccc(Oc2ccc(Nc3ncnc4cc[nH]c34)cc2C)cn1	0	35	0	15	3	0	0	0	18	19	38	9	28	8	0	0	0	0	2	20
CCC(=O)c1c(-c2ccccc2)c2cc(Cl)ccc2c(=O)n1Cc1cc(S(C)(=O)=O)n(CC(N)=O)n1	0	0	0	0	0	0	40	0	0	0	0	0	0	32	0	0	0	0	0	32
CCn1c(-c2nonc2N)nc2ccccc21 [SB-693162/GW549034]	0	0	0	34	11	0	0	42	0	0	48	0	18	37	23	12	25	0	0	0
COc1cccc(C2=C(N(C)c3ccccc3)C(=O)NC2=O)c1 [SB-334865]	0	10	5	0	0	0	19	2	9	0	1	22	0	16	0	22	0	0	0	26
O=c1cc(N2CCOCC2)nc2n(Cc3ccc(F)c(Cl)c3)ccn12 [GSK2297099]	0	13	0	16	0	0	12	5	0	3	9	8	0	9	0	0	0	0	0	13
Nc1n[nH]c2nnc(-c3ccccc3)c(-c3ccccc3)c12 [GW554060]	0	40	0	0	0	0	12	20	0	1	16	0	0	9	10	9	5	0	0	4
Fc1cccc(CSc2nnc(-c3ccc4c(c3)CCO4)o2)c1	0	35	3	0	0	0	36	0	11	0	2	0	0	16	22	0	0	0	1	19
CN1C(=O)C(Nc2cc(Cl)c(O)c(Cl)c2)=C(c2ccc(Cl)cc2)C1=O [SB-404321]	0	0	0	33	0	0	2	0	11	0	0	0	8	0	0	0	0	0	0	16
O=C1NC(=O)C(c2ccccc2)=C1Nc1cccc(O)c1 [SB-390534]	0	20	7	24	0	9	0	8	16	15	37	17	21	0	0	0	16	0	16	30
CCc1ccc(-c2ccc3c(c2)-c2nn(C)cc2S(=O)(=O)N3C)cc1	0	0	0	0	0	0	23	1	0	6	3	96.5	0	19	0	0	0	0	0	36
O=C(Nc1ccc2c(c1)OCO2)NC1CCN(c2ccnc(NCc3ccc(F)cc3)n2)CC1 [GSK1379859]	0	17	5	47	0	0	8	0	0	0	20	0	0	0	0	3	8	0	3	0
Cc1nn2c(=O)cc(N3CCOCC3)nc2n1Cc1cccc(Cl)c1Cl [GSK2342769]	0	13	0	4	0	0	45	18	0	4	16	0	0	0	0	0	0	0	2	0
